Test results published in PubChem BioAssay (EPA / NIEHS).
Results filed as inconclusive are left out. Active and inactive are the calls of the source. Rule for the calls, unless noted: active = hit-call score of the fitted dose curve at least 0.9, where 1 is the maximum; inactive = score below 0.9.

Experiments:
[1] = target: mouse Estrogen Receptor alpha (Era), Esr1 (gene 13982) (UniProt P19785); test: NVS_NR_mERa: NovaScreen (NVS) Nuclear Receptor Binding Assay for mouse Estrogen Receptor alpha (Era) (AID 2283378; active = hit-call score of the fitted dose curve at least 0.9, where 1 is the maximum;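 note: hit means loss of bound radioligand signal relative to DMSO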)
Sequence of mouse Estrogen Receptor alpha (Era), Esr1 (gene 13982) (P19785 whole entry, looked up): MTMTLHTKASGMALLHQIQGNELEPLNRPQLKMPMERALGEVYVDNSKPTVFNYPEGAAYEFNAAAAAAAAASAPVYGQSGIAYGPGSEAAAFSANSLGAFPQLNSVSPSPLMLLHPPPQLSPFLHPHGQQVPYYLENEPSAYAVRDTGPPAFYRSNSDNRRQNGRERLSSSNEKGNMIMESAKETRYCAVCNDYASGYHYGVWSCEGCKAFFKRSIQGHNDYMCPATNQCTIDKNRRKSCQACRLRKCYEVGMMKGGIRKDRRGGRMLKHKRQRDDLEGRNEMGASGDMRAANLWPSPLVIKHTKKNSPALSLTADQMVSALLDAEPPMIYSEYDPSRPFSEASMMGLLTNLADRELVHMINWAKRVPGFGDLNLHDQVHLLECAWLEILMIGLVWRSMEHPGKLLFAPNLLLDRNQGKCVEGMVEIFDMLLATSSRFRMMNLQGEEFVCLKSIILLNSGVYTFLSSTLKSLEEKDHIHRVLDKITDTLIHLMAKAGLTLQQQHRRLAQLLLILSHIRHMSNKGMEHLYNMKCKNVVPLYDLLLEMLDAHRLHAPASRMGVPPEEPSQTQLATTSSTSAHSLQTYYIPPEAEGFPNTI
Method in brief: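 Extracted mouse Era incubated with tritiated or iodinated radioligand plus test chemical, 18 h. Bound fraction separated on filters, counted by scintillation. DMSO = negative control/baseline; duplicate single-point at 25 uM, then concentration-response follow-up.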

[2] = target: Estrogen receptor (Homo sapiens) (UniProt P03372); test: OT_ERa_GFPERaERE_0480: Odyssey Thera (OT) 8-hour HeLa Transcription Induction Assay for Estrogen Receptor (AID 2283381)
Sequence of Estrogen receptor (Homo sapiens) (P03372 whole entry, looked up): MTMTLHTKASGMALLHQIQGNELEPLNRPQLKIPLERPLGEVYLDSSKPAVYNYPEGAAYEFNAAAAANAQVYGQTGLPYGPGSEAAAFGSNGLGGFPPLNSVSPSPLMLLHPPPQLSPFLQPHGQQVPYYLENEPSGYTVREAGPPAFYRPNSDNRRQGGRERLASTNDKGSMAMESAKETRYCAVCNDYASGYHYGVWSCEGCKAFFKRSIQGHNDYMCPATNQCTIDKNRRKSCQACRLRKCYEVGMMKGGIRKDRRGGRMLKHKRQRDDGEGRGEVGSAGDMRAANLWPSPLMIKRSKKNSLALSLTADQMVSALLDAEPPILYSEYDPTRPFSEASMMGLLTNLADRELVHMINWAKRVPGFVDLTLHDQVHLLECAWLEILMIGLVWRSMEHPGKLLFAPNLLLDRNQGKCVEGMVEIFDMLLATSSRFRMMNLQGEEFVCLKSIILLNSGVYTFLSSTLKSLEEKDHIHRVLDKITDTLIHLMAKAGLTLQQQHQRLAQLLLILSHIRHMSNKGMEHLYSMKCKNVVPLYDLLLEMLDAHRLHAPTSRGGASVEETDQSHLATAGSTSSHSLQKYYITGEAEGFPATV
Method in brief: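 GFP-ERE reporter, HeLa, 8 h exposure. Readout: fluorescence microscopy, high-content image analysis. Fit direction positive vs DMSO negative control.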

[3] = target: Estrogen receptor (Homo sapiens) (UniProt P03372); test: OT_ERa_GFPERaERE_0120: Odyssey Thera (OT) 2-hour HeLa Transcription Induction Assay for Estrogen Receptor (AID 2283382; active = hit-call score of the fitted dose curve at least 0.9, where 1 is the maximum)
Method in brief: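 Fluorescence microscopy read-out: inducible fluorescent protein reporter in HeLa cells, imaged 2 h post-dose. Signal increase over DMSO negative control fitted as single primary endpoint via high content image analysis.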

[4] = target: Retinoic acid receptor RXR-alpha (Homo sapiens) (UniProt P19793); test: OT_NURR1_NURR1RXRa_0480: Odyssey Thera (OT) 8-hour HEK293T Protein Complementation Assay for Nurr1/retinoid X receptor (RXR) (AID 2283385; active = hit-call score of the fitted dose curve at least 0.9, where 1 is the maximum)
Sequence of Retinoic acid receptor RXR-alpha (Homo sapiens) (P19793 whole entry, looked up, the tested form may be a part): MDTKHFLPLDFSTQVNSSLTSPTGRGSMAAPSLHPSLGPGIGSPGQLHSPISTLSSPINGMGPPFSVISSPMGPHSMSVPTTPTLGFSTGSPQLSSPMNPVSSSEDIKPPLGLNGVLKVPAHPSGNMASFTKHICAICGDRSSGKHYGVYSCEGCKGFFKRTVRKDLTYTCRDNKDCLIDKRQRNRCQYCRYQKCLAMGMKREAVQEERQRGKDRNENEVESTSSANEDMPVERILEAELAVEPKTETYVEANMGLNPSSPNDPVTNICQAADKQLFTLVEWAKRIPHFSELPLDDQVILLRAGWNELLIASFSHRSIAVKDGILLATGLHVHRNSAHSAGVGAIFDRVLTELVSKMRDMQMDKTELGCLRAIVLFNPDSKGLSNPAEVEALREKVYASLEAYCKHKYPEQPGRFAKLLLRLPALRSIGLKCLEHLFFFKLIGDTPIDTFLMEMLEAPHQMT
Method in brief: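 Read-out: fluorescence from protein-fragment complementation between Nurr1 and RXRα in human HEK293T cells, 8 h after dosing. DMSO served as negative control; increased signal counted as activity.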

[5] = target: Retinoic acid receptor RXR-alpha (Homo sapiens) (UniProt P19793); test: OT_NURR1_NURR1RXRa_1440: Odyssey Thera (OT) 24-hour HEK293T Protein Complementation Assay for Nurr1/retinoid X receptor (RXR) (AID 2283386; active = hit-call score of the fitted dose curve at least 0.9, where 1 is the maximum)
Method in brief: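 Fluorescence PCA read-out; HEK293T; 24 h post-dose; bait/prey fused to reporter fragments; gain-of-signal fit vs DMSO negative control.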

[6] = target: Agonist Androgen Response Element (ARE), AR (gene 367) (UniProt P10275); test: OT_AR_ARELUC_AG_1440: Odyssey Thera (OT) 24-hour CHO-K1 Luciferase Assay for Agonist Androgen Response Element (ARE) (AID 2283379; active = hit-call score of the fitted dose curve at least 0.9, where 1 is the maximum)
Sequence of Agonist Androgen Response Element (ARE), AR (gene 367) (P10275 whole entry, looked up): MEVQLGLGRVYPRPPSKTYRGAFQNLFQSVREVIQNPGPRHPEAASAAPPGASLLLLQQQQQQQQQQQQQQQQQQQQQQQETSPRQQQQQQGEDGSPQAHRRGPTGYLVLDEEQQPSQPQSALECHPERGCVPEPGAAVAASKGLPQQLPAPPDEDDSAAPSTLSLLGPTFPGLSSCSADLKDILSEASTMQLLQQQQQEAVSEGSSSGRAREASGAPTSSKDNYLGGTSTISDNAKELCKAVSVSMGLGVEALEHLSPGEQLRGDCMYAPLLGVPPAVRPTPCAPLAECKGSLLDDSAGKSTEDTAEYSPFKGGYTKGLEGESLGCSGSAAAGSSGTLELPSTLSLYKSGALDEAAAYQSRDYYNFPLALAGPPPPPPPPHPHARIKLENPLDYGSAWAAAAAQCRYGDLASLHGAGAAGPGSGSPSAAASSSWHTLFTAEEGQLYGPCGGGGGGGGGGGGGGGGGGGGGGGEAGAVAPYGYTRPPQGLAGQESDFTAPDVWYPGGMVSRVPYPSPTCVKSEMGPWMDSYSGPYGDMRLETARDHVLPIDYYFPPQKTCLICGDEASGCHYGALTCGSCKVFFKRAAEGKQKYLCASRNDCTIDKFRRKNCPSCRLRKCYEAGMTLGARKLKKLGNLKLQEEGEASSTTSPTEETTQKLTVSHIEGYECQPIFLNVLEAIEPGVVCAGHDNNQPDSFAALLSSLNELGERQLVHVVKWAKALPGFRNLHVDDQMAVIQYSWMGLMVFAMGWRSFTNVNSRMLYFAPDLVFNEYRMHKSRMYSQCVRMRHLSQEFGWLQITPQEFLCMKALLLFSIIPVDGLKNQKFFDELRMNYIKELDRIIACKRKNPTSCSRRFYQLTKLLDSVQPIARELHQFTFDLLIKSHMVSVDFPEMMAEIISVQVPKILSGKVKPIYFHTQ
Method in brief: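 Readout: luciferase bioluminescence from CHO-K1 ARE-luc cells, measured 24 h post-dosing; agonism = increased mean luminescence vs DMSO controls, fitted in positive direction.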

[7] = target: Estrogen receptor beta (Homo sapiens) (UniProt Q92731); test: OT_ER_ERbERb_1440: Odyssey Thera (OT) 24-hour HEK293T Protein-Complementation Assay for Estrogen Receptor-beta/-beta Homodimer (AID 2283380; active = hit-call score of the fitted dose curve at least 0.9, where 1 is the maximum;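 note: fluorescence gain from ER beta LBD homodimer complementation read by laser scanning cytometry; scored as signal increase over DMSO baseline for both agonists and antagonists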)
Sequence of Estrogen receptor beta (Homo sapiens) (Q92731 whole entry, looked up, the tested form may be a part): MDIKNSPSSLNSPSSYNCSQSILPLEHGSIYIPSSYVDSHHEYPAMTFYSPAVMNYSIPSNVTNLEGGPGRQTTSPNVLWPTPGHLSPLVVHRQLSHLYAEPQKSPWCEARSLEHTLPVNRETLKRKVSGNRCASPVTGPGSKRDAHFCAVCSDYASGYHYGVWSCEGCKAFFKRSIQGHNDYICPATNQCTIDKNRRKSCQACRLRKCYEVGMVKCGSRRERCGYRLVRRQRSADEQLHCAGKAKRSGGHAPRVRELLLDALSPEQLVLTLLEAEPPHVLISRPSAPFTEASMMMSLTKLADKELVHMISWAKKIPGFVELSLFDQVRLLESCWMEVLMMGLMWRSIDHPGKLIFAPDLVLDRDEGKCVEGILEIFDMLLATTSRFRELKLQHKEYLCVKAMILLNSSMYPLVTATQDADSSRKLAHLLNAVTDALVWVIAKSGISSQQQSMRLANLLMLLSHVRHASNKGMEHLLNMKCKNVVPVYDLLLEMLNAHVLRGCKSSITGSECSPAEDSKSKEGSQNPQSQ
Method in brief: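 Fluorescence increase, nuclear for agonists or whole-cell for antagonists, relative to DMSO vehicle, quantified by laser scanning cytometer after fixation and Draq5 staining. Readout from 24 h treatment of HEK293T cells carrying complementation-paired ER beta LBD (aa 310-547).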

[8] = target: Bile acid receptor (Homo sapiens) (UniProt Q96RI1); test: OT_FXR_FXRSRC1_0480: Odyssey Thera (OT) 8-hour HEK293T Protein-Complementation Assay for Farnesoid X receptor/SRC-1 Co-activator (AID 2283383; active = hit-call score of the fitted dose curve at least 0.9, where 1 is the maximum)
Sequence of Bile acid receptor (Homo sapiens) (Q96RI1 whole entry, looked up, the tested form may be a part): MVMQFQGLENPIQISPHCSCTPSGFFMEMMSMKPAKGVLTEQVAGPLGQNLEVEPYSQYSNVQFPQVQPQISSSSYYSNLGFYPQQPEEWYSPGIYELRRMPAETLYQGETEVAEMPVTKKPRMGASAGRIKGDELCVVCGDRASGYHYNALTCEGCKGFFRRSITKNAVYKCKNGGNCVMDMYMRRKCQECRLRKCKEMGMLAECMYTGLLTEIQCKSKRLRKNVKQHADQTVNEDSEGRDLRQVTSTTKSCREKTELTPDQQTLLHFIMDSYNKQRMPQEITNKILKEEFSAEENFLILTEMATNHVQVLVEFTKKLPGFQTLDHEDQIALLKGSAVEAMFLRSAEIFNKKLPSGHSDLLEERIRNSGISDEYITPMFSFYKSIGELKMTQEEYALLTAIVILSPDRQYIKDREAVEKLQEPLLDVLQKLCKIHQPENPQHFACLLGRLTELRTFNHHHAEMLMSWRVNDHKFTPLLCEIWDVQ
Method in brief: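 Fluorescence intensity read-out, 8 h post-dose, HEK293T protein-fragment complementation; FXR bait and SRC-1 prey each linked to reporter fragments. Activity scored as signal increase over DMSO negative control.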

[9] = target: Bile acid receptor (Homo sapiens) (UniProt Q96RI1); test: OT_FXR_FXRSRC1_1440: Odyssey Thera (OT) 24-hour HEK293T Protein-Complementation Assay for Farnesoid X receptor/SRC-1 Co-activator (AID 2283384; active = hit-call score of the fitted dose curve at least 0.9, where 1 is the maximum)
Method in brief: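 Fluorescence readout, 24 h post-dose, HEK293T; FXR and SRC-1 fused to complementary reporter fragments, association reconstitutes signal. Positive-direction fit vs DMSO baseline.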

[10] = target: Peroxisome proliferator-activated receptor gamma (Homo sapiens) (UniProt P37231); test: OT_PPARg_PPARgSRC1_0480: Odyssey Thera (OT) 8-hour Protein-Complementation Assay for Peroxisome Proliferator-activated Receptor Gamma / SRC-1 Co-activator (AID 2283387; active = hit-call score of the fitted dose curve at least 0.9, where 1 is the maximum;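 note: nuclear to cytoplasmic split Venus YFP fluorescence ratio reporting PPARg SRC-1 interaction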)
Sequence of Peroxisome proliferator-activated receptor gamma (Homo sapiens) (P37231 whole entry, looked up, the tested form may be a part): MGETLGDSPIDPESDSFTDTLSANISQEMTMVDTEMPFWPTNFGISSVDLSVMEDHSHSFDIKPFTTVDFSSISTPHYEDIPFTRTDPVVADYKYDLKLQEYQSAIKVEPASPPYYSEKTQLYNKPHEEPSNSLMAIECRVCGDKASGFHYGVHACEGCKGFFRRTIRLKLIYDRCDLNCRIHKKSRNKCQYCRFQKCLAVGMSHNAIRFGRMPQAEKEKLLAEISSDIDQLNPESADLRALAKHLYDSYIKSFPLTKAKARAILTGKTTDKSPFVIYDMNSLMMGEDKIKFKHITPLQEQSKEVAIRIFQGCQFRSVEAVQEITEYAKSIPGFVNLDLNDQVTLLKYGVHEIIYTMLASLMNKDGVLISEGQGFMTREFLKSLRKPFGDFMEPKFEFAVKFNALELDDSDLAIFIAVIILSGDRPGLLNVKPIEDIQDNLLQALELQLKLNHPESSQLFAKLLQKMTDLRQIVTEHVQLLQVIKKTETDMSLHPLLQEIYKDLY
Method in brief: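 Read-out: 488 nm N/C fluorescence ratio from complemented Venus YFP fragments, ≥350 cells per image, gain-of-signal fitted against DMSO baseline. Fusions of PPARg/SRC-1 with IFP1/IFP2 expressed transiently in HEK293T; compounds applied 8 h.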

[11] = CEETOX_H295R_11DCORT: CeeTox H295R High-throughput Steroidogenesis Assay for 11-Deoxycortisol (11DCORT) (AID 2283432); conditions: actives raise or lower the signal;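 for AC50: 11-deoxycortisol secreted into the medium measured by LC-MS/MS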
Method in brief: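 H295R cells; 10 uM forskolin prestim 48 h; compound in 0.1% DMSO 48 h; media extracted with MTBE; 11-deoxycortisol by LC-MS/MS, 7-point standard curve; gain/loss vs DMSO baseline; viability by MTT in same wells.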

[12] = CEETOX_H295R_OHPREG: CeeTox H295R High-throughput Steroidogenesis Assay for OH-Pregnenolone (OHPREG) (AID 2283434); conditions: actives raise or lower the signal
Method in brief: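 Secreted 17alpha-hydroxypregnenolone measured by HPLC-MS/MS after liquid-liquid extraction. Human adrenal H295R cells received 48 h forskolin (10 uM) stimulation before 48 h chemical exposure at 0.1% final DMSO; MTT viability in same wells; bidirectional fit against DMSO.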

[13] = CEETOX_H295R_OHPROG: CeeTox H295R High-throughput Steroidogenesis Assay for OH-Progesterone (OHPROG) (AID 2283435); conditions: actives raise or lower the signal;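 for AC50: 17alpha-hydroxyprogesterone secreted into medium measured by HPLC-MS/MS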
Method in brief: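 HPLC-MS/MS quantification of 17alpha-hydroxyprogesterone secreted by H295R cells after 48 h chemical exposure, following 48 h 10 uM forskolin prestimulation. Gain or loss of signal fitted relative to DMSO. Viability checked by MTT in the same wells.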

[14] = CEETOX_H295R_CORTIC: CeeTox H295R High-throughput Steroidogenesis Assay for Corticosterone (CORTIC) (AID 2283437); conditions: actives raise or lower the signal
Method in brief: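 Medium corticosterone was quantified by tandem mass spectrometry following 48 hours of chemical exposure (0.1% DMSO) in human H295R cells previously stimulated 48 hours with 10 uM forskolin. Viability checked by MTT; chemicals diluted and retested when viability fell below 70%.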

[15] = CEETOX_H295R_CORTISOL: CeeTox H295R High-throughput Steroidogenesis Assay for Cortisol (AID 2283438); conditions: actives raise or lower the signal;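 note: cortisol secreted into medium quantified by LC-MS/MS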
Method in brief: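 Read-out: cortisol in culture medium by reverse-phase C18 HPLC with ESI-positive tandem MS, after MTBE liquid-liquid extraction. Cells: human adrenal H295R, forskolin-primed (10 uM, 48 h) before 48 h chemical exposure in 0.1% DMSO.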

[16] = CEETOX_H295R_DOC: CeeTox H295R High-throughput Steroidogenesis Assay for DOC (AID 2283439); conditions: actives raise or lower the signal
Method in brief: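 Human adrenocortical H295R cells, passages up to 10, received 10 uM forskolin for 48 h before chemical addition. After another 48 h exposure in 0.1% DMSO, secreted DOC was measured by LC-MS/MS, with gain or loss fitted against DMSO controls.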

[17] = CEETOX_H295R_ESTRADIOL: CeeTox H295R High-throughput Steroidogenesis Assay for Estradiol (AID 2283440); conditions: actives raise or lower the signal;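 note: estradiol secreted into medium quantified by LC-MS/MS after dansyl derivatisation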
Method in brief: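 Estradiol secreted into the medium was measured by tandem mass spectrometry after liquid-liquid extraction and dansylation. Human H295R cells had been forskolin-primed (10 uM, 48 h) before a 48 h chemical exposure with 0.1% DMSO.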

[18] = CEETOX_H295R_ESTRONE: CeeTox H295R High-throughput Steroidogenesis Assay for Estrone (AID 2283441); conditions: actives raise or lower the signal;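 note: estrone secreted into medium measured by LC-MS/MS after dansyl derivatization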
Method in brief: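 Forskolin-stimulated H295R cells are treated 48 h with chemical, and estrone in the medium is measured by LC-MS/MS. Activity is fitted in both directions relative to DMSO controls, with chemicals diluted until MTT viability reaches at least 70%.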

[19] = CEETOX_H295R_PROG: CeeTox H295R High-throughput Steroidogenesis Assay for Progesterone (PROG) (AID 2283442); conditions: actives raise or lower the signal
Method in brief: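 Steps: seed H295R cells and let them adhere overnight; prime 48 h with 10 uM forskolin; dose with compound in DMSO at 0.1% final for 48 h; extract medium steroids with MTBE; measure progesterone by LC-MS/MS. MTT viability was run in the same wells.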

Measured: AC50

CCCCCCCCn1sc(Cl)c(Cl)c1=O
active: [1] 25 µM
inactive: [2] | [3] | [4] | [5]

COCCOCCC[Si](C)(O[Si](C)(C)C)O[Si](C)(C)C
inactive: [1] | [6] | [2] | [3] | [9] | [10]
active: [7] 53.3 µM | [8] 50 µM | [4] 33.2 µM | [5] 90.4 µM

CC1CCCCC1
inactive: [11] | [12] | [13] | [14] | [15] | [16] | [17] | [18] | [19]

CC(C)(C)c1cc(Cc2cc(C(C)(C)C)c(O)c(C(C)(C)C)c2)cc(C(C)(C)C)c1O
inactive: [7] | [2] | [3] | [8] | [5] | [10]
active: [9] 6.6 µM

CC(C)Nc1ccc(NC(C)C)c2c1C(=O)c1ccccc1C2=O
inactive: [3] | [4] | [5] | [10]
active: [7] 19.1 µM | [9] 18.2 µM

CCOCOCC
inactive: [11] | [12] | [13] | [14] | [15] | [16] | [17] | [18] | [19]

CCn1c2ccccc2c2ccccc21
active: [11] 50 µM | [13] 50 µM
inactive: [12] | [14] | [15] | [16] | [19]

CCOC(OCC)OCC
inactive: [7] | [2] | [3] | [5] | [10]

CC(C)OC=O
inactive: [2] | [3] | [8] | [9] | [4] | [5] | [10]

Cc1ccc([N+](=O)[O-])c(C)c1
inactive: [2] | [3] | [9] | [4] | [10]

CCCCOC(=O)C(C)O (stereo not given)
active: [3] 2.95 µM
inactive: [2] | [8] | [4] | [10]

CCN(CC)c1ccc(N=Nc2ccccc2)cc1
active: [11] 10 µM
inactive: [12] | [13] | [14] | [15] | [16] | [17] | [18] | [19]

CCN(CC)c1ccc(C=O)cc1
inactive: [11] | [12] | [13] | [14] | [15] | [17] | [18] | [19]
active: [16] 59.2 µM

N#Cc1ccccc1O
inactive: [2] | [3] | [9] | [5] | [10] | [11] | [12] | [14] | [15] | [19]
active: [13] 30.1 µM | [16] 77.7 µM

O=C(c1ccccc1)c1ccc(Cl)cc1
active: [13] 37.9 µM
inactive: [11] | [12] | [14] | [15] | [16] | [19]

CCOC(=O)C1CC(=O)C(=C(O)C2CC2)C(=O)C1 (stereo not given)
inactive: [7] | [2] | [3] | [8] | [4] | [5] | [10]

Nc1cccnc1N
inactive: [11] | [12] | [13] | [14] | [15] | [16] | [19]

CC(=O)CCC(C)C
inactive: [2] | [3] | [8] | [4] | [10]

Oc1ccc2c(c1)CCC2
inactive: [11] | [14] | [15] | [16] | [18]
active: [17] 39.1 µM

O=c1[nH]cccc1O
inactive: [14] | [15] | [17] | [18] | [19]
active: [11] 8.85 µM | [12] 6.71 µM | [13] 8.78 µM | [16] 5.07 µM

OCCC(O)CO (stereo not given)
inactive: [11] | [12] | [13] | [14] | [15] | [16] | [19]

O=C1c2ccccc2C(=O)c2c(Cl)cccc21
inactive: [11] | [12] | [13] | [14] | [15] | [16] | [17] | [18] | [19]

CCCCOC(=O)[C@H](C)O
inactive: [2] | [3] | [4] | [5] | [10]

CN1CN(C)CN(C)C1
inactive: [11] | [12] | [13] | [14] | [15] | [16] | [17] | [18] | [19]

Cc1cccc(C)n1
inactive: [11] | [12] | [13] | [14] | [15] | [16] | [17] | [18] | [19]
